# Experimental data from PubChem BioAssay AID686978 (National Center for Advancing Translational Sciences (NCATS), 2013).
# The whole screen tested about 420,000 compounds, of which about 64,000 (15%) were called active. Roughly 27% stayed inconclusive and do not appear here. The call rests on the fitted dose curve; in most records, active means well fitted inhibition curve with a large enough effect; inconclusive means small, poorly fitted or top-dose-only effect; inactive means flat fitted curve, though single readings scatter. A selection follows. A call without a number means that no potency is given here.
# Assay: qHTS for Inhibitors of human tyrosyl-DNA phosphodiesterase 1 (TDP1): qHTS in cells in absence of CPT; further: nearly all actives have a fitted effect of over 55% in size
# Settings: DT40 Tdp1-/- hTDP1 cells, no CPT, ATP luminescence, 48 h; activity change, negative = growth inhibition: at 46.2 µM (top of the series)
# Outline: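 Seeded 400 DT40-hTDP1 cells/well (vehicle DMSO, no 20 nM CPT); pinned compounds; ≥48 hr at 37 °C; CellTiter-Glo luminescence as viability measure.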
# Potency means the concentration at half of the fitted maximal effect.
row,Compound,Potency
1,COc1ccc(-c2nc3cc([N+](=O)[O-])ccc3o2)cc1OC,inactive
2,CC1CCN(C(=O)Cn2cc(C(=O)c3ccco3)c3ccccc32)CC1,inactive
3,CC1CCCCC12NC(=O)N(CC(=O)N1CCN(c3ccccc3)CC1)C2=O (stereo not given),inactive
4,CCOc1ccccc1-n1c(SCC(=O)NCc2ccco2)nnc1-c1ccncc1,inactive
5,COCCN(C(=O)c1ccccc1F)c1c(N)n(Cc2ccccc2)c(=O)[nH]c1=O,inactive
6,Nc1nc(SCC(=O)Nc2ccc(Cl)c([N+](=O)[O-])c2)n[nH]1,inactive
7,Cc1ccc(CNC(=O)CCNS(=O)(=O)c2ccc3c(c2)oc(=O)n3C)cc1,inactive
8,Cc1ccc(C)n1-c1nnc(N2CCC(C(=O)NCc3ccccc3Cl)CC2)s1,18.4 µM (active)
9,Cc1cccc(NC(=O)N(Cc2cc3cc(C)cc(C)c3[nH]c2=O)CC2COCCO2)c1 (stereo not given),16.4 µM (active)
10,CN(Cc1ccc(F)cc1Cl)S(=O)(=O)c1cccs1,inactive
11,O=C1c2ccccc2C(O)N1Cc1ccccc1Cl (stereo not given),inactive
12,CC(=O)N1CC2(C)CN(C(C)=O)CC(C)(C1)C2=O,inactive
13,CC(C)Oc1ccc(CCc2n[nH]c(=S)n2Cc2ccccc2)cc1,20.6 µM (active)
14,Cc1ccc(Cn2c(=O)n(Cc3nc(-c4ccccc4)no3)c(=O)c3cc4c(cc32)OCO4)cc1,inactive
15,N#CCCN(C(=O)COC(=O)c1ccc2c(c1)OCCO2)c1ccccc1,inactive
16,O=C(CCn1c(SCC(=O)c2ccccc2)nc2ccccc2c1=O)NCc1ccc(F)cc1,inactive
17,Cc1ccc(C(=O)COc2cccc(NC(=O)c3ccco3)c2)cc1,20.6 µM (active)
18,Cc1c(NC(=O)c2cccnc2)c(=O)n(-c2ccccc2)n1C,inactive
19,CCOc1ccc(-c2nc(C)sc2CC(=O)O)cc1,inactive
20,CC(C)NC(=O)CSc1nnc(COc2ccccc2Cl)o1,inactive
21,CCN(CC)CCCNC(=O)c1cn(C)c2ccc(S(=O)(=O)N(C)C3CCCCC3)cc2c1=O,inactive
22,CC(C)CN1CCNC(=O)C1CC(=O)N(C)CC1CCOCC1 (stereo not given),inactive

row,Compound,Potency
1,CN(Cc1nc(-c2cnccn2)no1)Cc1n[nH]c2c1CCCCC2,inactive
2,Cc1ccc(CC(=O)Nc2cccc(C#N)c2)cc1,inactive
3,S=c1[nH]nc(-c2ccccc2)n1/N=C/c1c[nH]c2ccccc12,6.51 µM (active)
4,Cc1ccn(CC(=O)NC2CCCN(Cc3ccccc3F)C2)n1 (stereo not given),inactive
5,CC1(C)CC(O)C(CCC(O)c2ccccc2)C(C)(C)N1 (stereo not given),inactive
6,COC(=O)C1=C(C(=O)OC)C(c2cc([N+](=O)[O-])ccc2O)c2sc(=O)[nH]c2S1 (stereo not given),inactive
7,CCOC(=O)CN1CCC(c2ccccc2)CC1,inactive
8,CC(C)NC(=O)C1(C)CCCCCN1C(=O)c1ccc(-c2ccccc2)cc1 (stereo not given),9.2 µM (active)
9,O=C(Nc1ccc(OCCO)cc1)c1csc([C@H]2C[C@H](O)[C@@H](CO)O2)n1,inactive
10,O=C(c1cccc(Br)c1)N1CCN(Cc2cc(=O)n3nc(-c4ccccc4)sc3n2)CC1,inactive
11,CC(NC(=O)C(=O)NN=C1CCC(C(C)(C)C)CC1)c1ccccc1 (stereo not given),inactive
12,O=C(O)/C=C/c1cn(Cc2ccccc2)nc1-c1cccs1,inactive
13,CN(C)/N=C/c1cn(-c2ccccc2)nc1-c1cccnc1,inactive
14,O=C(COc1ccc(Cl)cc1)N1CCN(c2cccc(C(F)(F)F)c2)CC1,20.6 µM (active)
15,CC(C)C[C@@H](CO)N1CCN(Cc2ccc(O)cc2)CCC1=O,inactive
16,CC(C)c1nnc(NC(=O)C2CCCN2S(=O)(=O)c2ccc(Cl)cc2)s1 (stereo not given),inactive
17,COc1ccc(CN2CCCC(C(=O)N3CCCCC3)C2)cc1 (stereo not given),inactive
18,COc1ccc(Cl)cc1S(=O)(=O)N1CCC(O)(c2ccc(Cl)cc2)CC1,inactive
19,COc1ccc(C(C(=O)NC2CCCCC2)N(C(=O)Cc2c[nH]c3ccccc23)c2ccccc2)cc1OC (stereo not given),18.4 µM (active)
20,CCOc1ccc(Nc2ncnc3scc(-c4ccc(OC)cc4)c23)cc1,18.4 µM (active)
21,CCOC(=O)c1[nH]c(C)c(CCC(=O)NCc2ccccc2C)c1C,inactive
22,CCOCCCNC(=O)c1cn(CC(C)C)c(=O)c2c1c1ccccc1n2C,inactive

row,Compound,Potency
1,Cc1noc(C)c1-c1nccc(N2CCOCC2)n1,inactive
2,COc1cccc2sc(NNC(=O)c3nc4ccccc4s3)nc12,6.51 µM (active)
3,CCN1C(=O)[C@H]2[C@@H](c3ccc(C)cc3)N3C(=O)N(c4cccc(Br)c4)C(=O)[C@@]3(CC)[C@H]2C1=O,inactive
4,C=CC[n+]1c(-c2ccc(C)cc2)csc1NNC(=O)Nc1ccccc1,9.2 µM (active)
5,Cc1cc(C)c(NC(=O)CSc2nc3ccncc3[nH]2)c(C)c1,inactive
6,Cc1ccn(C(CC(=O)c2ccc(Br)cc2)C(=O)O)n1 (stereo not given),inactive
7,CCNc1nc(N)nc(-c2cc(Cl)ccc2OC)n1,inactive
8,COc1ccc(C(C#N)Nc2ccccc2C)cc1 (stereo not given),inactive
9,CC(C(=O)N(C)CC(=O)Nc1ccccc1C(F)(F)F)N1C(=O)c2ccccc2C1=O (stereo not given),inactive
10,CCOc1ccc(-c2c(C)n([O-])c3c([n+]2=O)CCCC3)cc1,inactive
11,CC(Nc1nc(N2CCOCC2)nc2ccccc12)c1ccccc1 (stereo not given),18.4 µM (active)
12,COc1ccc(CNC(=O)CN2C(=O)NC3(CCCc4sccc43)C2=O)cc1 (stereo not given),inactive
13,COC(=O)c1cc(NC(=O)c2cccnc2)ccc1N1CCOCC1,inactive
14,CCOc1ccc(OCC)c(NC(=O)CCS(=O)(=O)c2ccc(C)cc2)c1,inactive
15,Cc1cc(C(=O)OCC(=O)Nc2nnc(C(C)C)s2)c2ccccc2n1,inactive
16,Cc1cc(=O)oc(C)c1C(=O)NC1CC(C)(C)NC(C)(C)C1,inactive
17,Cc1ccc(C)c(Cn2nnc3c(=O)[nH]c(C(=O)Nc4ccc(F)cc4)nc32)c1,16.4 µM (active)
18,CC(C)(C)Cc1c(C2CCCCC2)nc2ccc(Br)cn12,inactive
19,Cc1[nH]c2ccccc2c1C(=O)CN1CCCC(C)C1 (stereo not given),inactive
20,Nc1nc2cc(Cl)ccc2n1N,inactive
21,CCc1cccc(CC)c1NC(=S)NCc1ccc2[nH]c(C)cc2c1,18.4 µM (active)
